# LMP1 NFkB inh – Epstein-Barr LMP1 NF-kappaB reporter inhibition; actives 0.69% (n = 350,000); LMP1-induced NF-kappaB luciferase reporter cells, luminescence; inhibition, % at 12.5 µM; in the data active means inhibition above about 41%
# TWEAK-Fn14 inh – inhibitors of TWEAK-Fn14 interaction signaling; AID 1159606; actives 2% (n = 360,000); TWEAK-stimulated Fn14 reporter cells, luciferase luminescence, 8 h; inhibition, % at 10 µM; in the data active means inhibition above about 50%
# TROY signal inh – inhibitors of TROY-dependent NF-kB signaling; Q293 LMP1-TROYcd NF-kB luciferase reporter, 4 h; inhibition, % at 10 µM; actives 0.98% (n = 360,000); AID 1347056;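 active means compounds whose plate-normalised and pattern-corrected inhibition of the luciferase reporter signal at the single screening dose is 50% or more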
# aDG glyco act – increases alpha dystroglycan glycosylation; Pro5-aDG cells, alpha-DG glycosylation AlphaScreen (IIH6); 0% Pro5, 100% B10-LARGE cell signal; actives 0.22% (n = 360,000); activation, % at 10 µM; AID 624168;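 active means activation of at least 8% versus controls, or a plate z-score of at least 8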;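 further: Pro5 are CHO cells carrying HIG-tagged alpha-DG that lacks glycosylation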
# HSP90 inh – inhibitors of HSP90 luciferase refolding in rabbit reticulocyte lysate. actives 0.91% (n = 290,000). AID 1789. inhibition, % at 5.6 µM. luciferase refolding luminescence, 3 h;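 active means inhibition above the screen-wide mean plus 3 SD, computed separately per campaign, cut at about 16% in these data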;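 further: inhibitors lower the luminescence because luciferase stays unfolded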
# LGR2 antag – inhibitors of bursicon-induced Drosophila LGR2 receptor cAMP signaling. HEK293 LGR2, CRE-luciferase, bursicon-stimulated, 4 h. inhibition, % at 9.99 µM. actives 0.35% (n = 380,000);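 active means drop in luminescence signal, shown as inhibition above about 50% in the replicate tests, limit read from the data, passing the limit was not always enough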;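 further: agonist challenge used bursicon conditioned medium at about half maximal strength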
# aDG glyco conf – alpha-DG glycosylation activation, confirmation | activation, % at 10 µM (by protocol) | Pro5-aDG cells, IIH6 AlphaLISA; scaled to LARGE-overexpressing B10 cells as 100% | AID 651671 | shares compounds with aDG glyco act | actives 17% (n = 600);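 active means activation of at least 7% in one or more replicates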;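 further: cells exposed to compound for two days before detection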
# A number is an active result; 0 = inactive; - = no result shown; ! = repeats disagree. An excerpt weighted towards active compounds, which were near 2.6% of everything screened.
SMILES,LMP1 NFkB inh,TWEAK-Fn14 inh,TROY signal inh,aDG glyco act,HSP90 inh,LGR2 antag,aDG glyco conf
Cc1ccc(C(=O)Nc2cccc(C(=O)NCc3ccccc3)c2)o1,0,0,0,0,0,0,-
CC(=O)c1c(C)[nH]c(C(=O)OCC(=O)Nc2ccc(Cl)cc2[N+](=O)[O-])c1C,0,64,0,8.4,0,0,0
C[C@H](NC(=O)[C@@H]1[C@@H](CO)[C@@H]2Cn3c(ccc(-c4ccccc4)c3=O)[C@H]1N2C)c1ccccc1,-,-,-,-,-,0,-
COCCn1c(-c2ccc(SC)cc2)nc2c1c(=O)[nH]c(=O)n2CC(C)C,0,0,0,0,0,0,-
CC12CCC(=O)C=C1CCC1C2CCC2(C)C(c3csc(N)n3)CCC12 (configuration not stated),0,57,51,7.0,-,0,0
N=C(N)c1ccc(O)cc1,0,0,0,0,0,0,-
C[C@@H]1CN([C@@H](C)CO)C(=O)Cc2cc(NS(=O)(=O)c3cccs3)ccc2O[C@H]1CN(C)C(=O)Nc1ccc(F)cc1,-,-,-,-,-,0,-
CC(=O)CCSc1ncnc2sc(-c3ccccc3)cc12,0,0,0,0,0,0,-
COc1ccc(S(=O)(=O)Nc2ccc3c(c2)C(=O)N([C@@H](C)CO)C[C@@H](C)[C@H](CN(C)Cc2ccc4c(c2)OCO4)OCCCC[C@@H](C)O3)cc1,-,-,-,-,-,0,-
Cc1ccc(C)c(N2CCN(C(=O)Nc3ccc4c(c3)N(C)C(=O)CS4)CC2)c1,0,52,0,6.7,0,0,0
C[C@H](CO)N1C[C@H](C)[C@@H](CN(C)Cc2cccnc2)Oc2ncc(C#Cc3cccnc3)cc2C1=O,-,-,-,-,-,0,-
COc1ccc(CNC(=O)C[C@H]2CC[C@H](NC(=O)c3cccc(F)c3)[C@@H](CO)O2)cc1,-,-,-,-,-,0,-
O=C(c1ccc2c(c1)OCO2)N(Cc1cccs1)C1(C(=O)NC2CCCCC2)CCCCC1,0,0,0,7.4,0,0,0
CCSc1nnc(SCC(=O)c2c(N)n(C)c(=O)n(C)c2=O)s1,0,0,0,4.2,-,0,0
Cc1cc(-c2nn(-c3ccccc3)cc2/C=C2\SC(N)=NC2=O)ccc1OC(C)C,0,0,0,6.0,0,-,0
Cc1cc(C)n(-c2nc(SCCN3CCOCC3)c3c4c(sc3n2)CCCC4)n1,0,0,0,2.6,-,0,0
Cc1cc(C)n(-c2nc(NCCCN(C)C)c3c4c(sc3n2)CCCC4)n1,-,0,0,2.7,0,-,11
Cc1ccc(CS(=O)Cc2ccc(C(=O)NCc3cccs3)o2)cc1 (configuration not stated),0,0,0,6.1,0,0,0
CCC1Nc2ncnc(N3CCc4ccccc4C3)c2N(Cc2ccc(Cl)cc2)C1=O (configuration not stated),0,0,0,16,-,0,0
COc1ccccc1NS(=O)(=O)c1ccc(C(=O)NCCCN2CCOCC2)cc1,0,0,0,5.0,-,0,0
COc1cc(/C=C/C(=O)Nc2nc3ccc(S(=O)(=O)NC(C)C)cc3s2)cc(OC)c1OC,0,0,0,8.2,0,0,6.1
C[C@H](CO)N1C[C@H](C)[C@H](CN(C)Cc2ccc(C(F)(F)F)cc2)Oc2c(NC(=O)c3nc4ccccc4s3)cccc2C1=O,-,-,-,-,-,0,-
Cc1ccc(S(=O)(=O)Nc2ccc(-c3nc4cc(NS(=O)(=O)c5ccc(C)cc5)ccc4o3)cc2)cc1,-,-,-,-,0,-,-
CCOC(=O)N1CCN(C(=O)c2ccc3oc(CCc4ccccc4)nc3c2)CC1,0,0,0,0,-,0,-
O=C(Nc1ccc2c(c1)OCCO2)c1cc(F)c(F)cc1Cl,0,0,0,0,0,0,-
SMILES,LMP1 NFkB inh,TWEAK-Fn14 inh,TROY signal inh,aDG glyco act,HSP90 inh,LGR2 antag,aDG glyco conf
COc1ccc(NC(=O)NC[C@@H]2CC[C@@H](Cc3ccc(-c4ccccc4)cc3)O2)cc1,0,0,0,6.4,-,0,0
CO[C@H]1CN(C)C(=O)c2ccc(NS(=O)(=O)c3ccccc3)cc2OC[C@H](C)NC[C@H]1C,-,-,-,-,-,0,-
Cc1ccsc1/C=N\NC(=O)c1ccc2c(c1)OCO2,0,0,0,0,0,-,-
C/C(=N\Nc1nc2ccccc2nc1C)c1ccccc1O,0,0,0,0,0,0,-
O=c1c2ccccc2[nH]c(=S)n1CCc1ccccc1,0,0,0,0,0,-,-
O=C(COC(=O)c1cccc(Br)c1)NCCNC(=O)COC(=O)c1cccc(Br)c1,0,0,0,7.4,0,0,0
CO[C@@H]1CN(C)C(=O)c2ccc(NC(=O)Nc3ccc(F)cc3)cc2OC[C@@H](C)N(C(=O)c2cnccn2)C[C@H]1C,-,-,-,-,-,0,-
COc1ccc(NC(=O)c2cc(OC)c(OC)c(OC)c2)cn1,0,0,0,3.7,0,0,0
CC(C)c1ccc(-c2cc(C(=O)N3CCOCC3)c3cc(Br)ccc3n2)cc1,0,0,0,4.6,0,0,9.4
O=C(c1ccccc1OC(F)F)N1CCN(S(=O)(=O)c2ccc3c(c2)OCCCO3)CC1,0,0,0,14,-,0,0
CCCCc1ccc(NC(=O)C(=O)NCCN2CCN(Cc3ccc([N+](=O)[O-])cc3)CC2)cc1,0,0,0,6.6,0,0,0
CC1CC1C(=O)Nc1nc(-c2ccccn2)cs1 (configuration not stated),0,0,0,5.1,0,-,0
C[C@H](CO)N1C[C@H](C)[C@H](CN(C)S(=O)(=O)c2cn(C)cn2)Oc2ccc(NC(=O)CCN3CCOCC3)cc2C1=O,-,-,-,-,-,0,-
CN1C(=O)c2cc(NS(=O)(=O)CC(F)(F)F)ccc2OC[C@H]2O[C@@H](CC(=O)Nc3cccc(F)c3)CC[C@@H]21,-,-,-,-,-,0,-
C[C@H](CO)N1C[C@H](C)[C@@H](CN(C)C(=O)Nc2ccc3c(c2)OCO3)Oc2ccc(NS(=O)(=O)c3cn(C)cn3)cc2C1=O,0,0,0,6.4,-,0,0
Cc1noc(C)c1S(=O)(=O)N(C)C[C@H]1OCCCC[C@@H](C)Oc2ccc(NS(=O)(=O)c3ccc(F)cc3)cc2C(=O)N([C@@H](C)CO)C[C@H]1C,-,-,-,-,-,0,-
C[C@H]1CCCCO[C@@H](CN(C)C(=O)CCCN(C)C)[C@@H](C)CN([C@@H](C)CO)C(=O)c2cc(NS(C)(=O)=O)ccc2O1,-,-,-,-,-,0,-
CC(C)(C)c1ccc(C(=O)CC(=O)c2cc(Cl)ccc2O)cc1,0,0,0,0,0,-,-
Cc1cc(C)n(-c2nc(NCCC(C)C)c3c4c(sc3n2)COC(C)(C)C4)n1,0,0,0,4.8,0,-,0
CC(C)NC(=S)N/N=C1\CCCCC1C1CCCCC1 (configuration not stated),0,0,0,7.2,0,-,0
